Test results as given in PubChem BioAssay.
Calls of active or inactive are those of the source.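 The calls were made as follows: active = Her2 level under about 52% in both replicate screens, with viability over 70% of control (limit read from the data); inconclusive = Her2 under the limit in one screen only, or viability under 70%; inactive = Her2 level above the set limit.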

tested on: not listed separately; experiment: reducers of endogenous Her2 protein level, primary screen, SKBR3 breast tumor cells, AlphaScreen, ATP viability (AID 461); settings: 18-24 h, measured here: SKBR3 viability, ATP luminescence, at 10 µM;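 as to Her2 level: lower value means less Her2 protein in the cells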;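 as to viability: percent of carrier control wells set as 100% viability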

| SMILES | viability [%] |
| --- | --- |
| COc1cccc(C(c2nnnn2CCc2ccccc2)N2CCN(c3ccccc3)CC2)c1OC (stereo not given) | 91 |
| CCN(CCO)C1CC(=O)N(c2ccccc2C)C1=O (stereo not given) | 95 |
| CCOC(=O)C1=C(C)Nc2nnnn2C1c1c[nH]c2ccccc12 (stereo not given) | 110 |
| Cc1cc(C)c(OCC(=O)Nc2ccc3c(c2)OCO3)cc1C | 106 |
| COc1ccccc1-c1nc(C#N)c(N2CCN(c3ccccc3)CC2)o1 | 104 |
| O=C1CCC(=O)N1OCCCOc1ccc(Br)cc1Cl | 106 |
| CCOc1cc(C(=O)NCC2CCCO2)cc(OCC)c1OCC (stereo not given) | 100 |
| COc1ccc2c(c1OC)C(=O)OC2C1c2c(cc3c(c2OC)OCO3)CCN1C (stereo not given) | 89 |
| Cc1ccc(-c2nnn(CC(=O)N(CC3CCCO3)C(C(=O)NC(C)(C)C)c3ccc(F)cc3)n2)o1 (stereo not given) | 106 |
| O=c1ccc(S(=O)(=O)N2CCC(Cc3ccccc3)CC2)c[nH]1 | 86 |
| Cc1[nH]c(=O)[nH]c(=O)c1S(=O)(=O)N1c2ccc(F)cc2CCC1C (stereo not given) | 97.5 |
| NC(=O)c1ccccc1NC(=O)CN1CCOCC1 | 106 |
| O=C(Nn1c(C2CC2)nc2ccccc2c1=O)c1ccco1 | 109 |
| CCOc1ccc(-c2nnn(CCC(=O)O)n2)cc1OC | 95.5 |
| O=C(CCN1C(=O)COc2ccccc21)NCCN1CCN(c2cccc(Cl)c2)CC1 | 94.5 |
| Cc1ccc(-n2nc(-c3cccs3)cc2C(=O)NCC2CCCO2)c(C)c1 (stereo not given) | 122 |
| Cc1cc(C)cc(OCCCC(=O)O)c1 | 114 |
| CCN(C(=O)Cc1c(C(=O)O)[nH]c2ccccc12)c1cc(OC)ccc1OC | 112 |
| C=CCSC1=C(C#N)C(c2ccccc2OCC)CC(=O)N1 (stereo not given) | 94 |
| COc1ccc(Br)cc1S(=O)(=O)N1CC(C)OC(C)C1 (stereo not given) | 90.5 |

| SMILES | viability [%] |
| --- | --- |
| O=C(NCc1ccco1)c1cccn2c(=O)c3sccc3nc12 | 104 |
| Cc1cc(NC(=O)C23CCC(C)(c4nc5cc(Cl)c(Cl)cc5nc42)C3(C)C)no1 (stereo not given) | 124 |
| CC(NC(=O)Nc1ccccc1)C(c1cccs1)N1CCOCC1 (stereo not given) | 108 |
| CCS(=O)(=O)Nc1ccc(C(=O)CC2(O)C(=O)Nc3ccccc32)cc1 (stereo not given) | 105 |
| CCN(CC)C(=O)Cn1c(=O)n(Cc2ccccc2Cl)c2c1c(=O)n(C)c(=O)n2C | 98 |
| CC(C)COc1nc2ccccc2nc1C(C#N)C(=O)NC1CCCCC1 (stereo not given) | 99 |
| CCOC(=O)c1sc(NC(=O)CNC(=O)Cn2cnc3sc(C)c(C)c3c2=O)nc1C | 94 |
| CCc1cc(=O)oc2c(CN3CCN(C)CC3)c(O)c(Cl)cc12 | 107 |
| CC(=O)N1C(=O)C2(Nc3ccccc3N2)c2ccccc21 | 110 |
| COc1ccc(C)cc1S(=O)(=O)N(CC(=O)O)c1ccccc1 | 118 |
| COc1ccc(N2C(N)=C(C#N)C(c3cccnc3)C3=C2CC(C)(C)CC3=O)cc1 (stereo not given) | 106 |
| COc1ccc(NC(=O)CN2CCN(S(=O)(=O)c3ccc(Cl)cc3)CC2)cc1 | 92 |
| O=C(O)c1cccc(S(=O)(=O)N2CCOCC2)c1 | 118 |
| CCn1c(C)cc(=S)c2ccccc21 | 114 |
| Cn1c(SCC(=O)O)nnc1C1CCCCC1 | 102 |
| COc1ccc(OC)c(NC(=O)CCN2CCN(c3ccccc3F)CC2)c1 | 94.5 |
| O=C(CSc1ncnc2c1oc1ccccc12)Nc1ccccc1C(F)(F)F | 118 |
| Cc1ccc(S(=O)(=O)NCCC(=O)OCn2nnc3ccccc3c2=O)cc1 | 95.5 |
| CCOc1ccc2nc(SCC#N)c(C#N)cc2c1 | 93 |
| O=C(Nc1cccnc1)c1ccc2c(c1)OCO2 | 119 |

molecular target: Receptor tyrosine-protein kinase erbB-2 (Homo sapiens) (UniProt P04626); experiment: as above; settings: 18-24 h, at 10 µM, stronger effect = lower value
Sequence (P04626 whole entry, looked up): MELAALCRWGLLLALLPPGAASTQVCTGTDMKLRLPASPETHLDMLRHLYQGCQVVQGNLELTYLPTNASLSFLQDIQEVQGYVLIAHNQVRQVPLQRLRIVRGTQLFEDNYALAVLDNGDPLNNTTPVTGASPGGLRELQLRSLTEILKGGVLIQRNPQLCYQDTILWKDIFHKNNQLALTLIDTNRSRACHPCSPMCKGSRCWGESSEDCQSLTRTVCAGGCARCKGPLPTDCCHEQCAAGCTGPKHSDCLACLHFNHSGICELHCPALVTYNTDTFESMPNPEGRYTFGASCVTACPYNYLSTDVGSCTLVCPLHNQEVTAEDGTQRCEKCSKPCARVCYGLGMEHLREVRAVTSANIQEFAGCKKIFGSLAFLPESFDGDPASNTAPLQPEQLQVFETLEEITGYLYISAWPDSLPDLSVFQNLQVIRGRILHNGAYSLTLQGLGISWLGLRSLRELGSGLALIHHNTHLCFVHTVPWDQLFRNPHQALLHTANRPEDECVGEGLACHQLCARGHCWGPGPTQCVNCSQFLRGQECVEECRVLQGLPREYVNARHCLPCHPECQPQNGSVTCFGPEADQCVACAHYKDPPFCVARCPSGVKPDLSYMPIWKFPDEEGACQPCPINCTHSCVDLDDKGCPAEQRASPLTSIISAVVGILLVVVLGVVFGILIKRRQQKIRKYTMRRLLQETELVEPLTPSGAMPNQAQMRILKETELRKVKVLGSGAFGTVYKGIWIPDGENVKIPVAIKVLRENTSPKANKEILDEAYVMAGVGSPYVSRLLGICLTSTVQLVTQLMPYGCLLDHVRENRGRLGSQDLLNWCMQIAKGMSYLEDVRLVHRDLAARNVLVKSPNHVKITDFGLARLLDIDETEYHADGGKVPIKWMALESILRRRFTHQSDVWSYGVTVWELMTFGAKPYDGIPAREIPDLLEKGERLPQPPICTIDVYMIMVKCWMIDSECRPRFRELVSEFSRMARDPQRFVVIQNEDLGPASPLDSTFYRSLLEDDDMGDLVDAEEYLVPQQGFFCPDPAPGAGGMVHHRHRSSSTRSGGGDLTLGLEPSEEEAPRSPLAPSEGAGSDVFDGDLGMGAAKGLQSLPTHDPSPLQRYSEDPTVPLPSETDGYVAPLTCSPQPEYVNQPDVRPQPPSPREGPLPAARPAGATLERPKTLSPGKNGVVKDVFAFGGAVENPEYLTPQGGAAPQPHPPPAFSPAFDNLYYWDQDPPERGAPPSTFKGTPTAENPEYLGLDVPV

| SMILES | Her2 level |
| --- | --- |
| COc1cccc(C(c2nnnn2CCc2ccccc2)N2CCN(c3ccccc3)CC2)c1OC (stereo not given) | 88% (inactive) |
| CCN(CCO)C1CC(=O)N(c2ccccc2C)C1=O (stereo not given) | 93.5% (inactive) |
| CCOC(=O)C1=C(C)Nc2nnnn2C1c1c[nH]c2ccccc12 (stereo not given) | 94% (inactive) |
| Cc1cc(C)c(OCC(=O)Nc2ccc3c(c2)OCO3)cc1C | 116% (inactive) |
| COc1ccccc1-c1nc(C#N)c(N2CCN(c3ccccc3)CC2)o1 | 79.5% (inactive) |
| O=C1CCC(=O)N1OCCCOc1ccc(Br)cc1Cl | 98.5% (inactive) |
| CCOc1cc(C(=O)NCC2CCCO2)cc(OCC)c1OCC (stereo not given) | 110% (inactive) |
| COc1ccc2c(c1OC)C(=O)OC2C1c2c(cc3c(c2OC)OCO3)CCN1C (stereo not given) | 90.5% (inactive) |
| Cc1ccc(-c2nnn(CC(=O)N(CC3CCCO3)C(C(=O)NC(C)(C)C)c3ccc(F)cc3)n2)o1 (stereo not given) | 96% (inactive) |
| O=c1ccc(S(=O)(=O)N2CCC(Cc3ccccc3)CC2)c[nH]1 | 80.5% (inactive) |
| Cc1[nH]c(=O)[nH]c(=O)c1S(=O)(=O)N1c2ccc(F)cc2CCC1C (stereo not given) | 90% (inactive) |
| NC(=O)c1ccccc1NC(=O)CN1CCOCC1 | 87% (inactive) |
| O=C(Nn1c(C2CC2)nc2ccccc2c1=O)c1ccco1 | 108% (inactive) |
| CCOc1ccc(-c2nnn(CCC(=O)O)n2)cc1OC | 84% (inactive) |
| O=C(CCN1C(=O)COc2ccccc21)NCCN1CCN(c2cccc(Cl)c2)CC1 | 84% (inactive) |
| Cc1ccc(-n2nc(-c3cccs3)cc2C(=O)NCC2CCCO2)c(C)c1 (stereo not given) | 100% (inactive) |
| Cc1cc(C)cc(OCCCC(=O)O)c1 | 97% (inactive) |
| CCN(C(=O)Cc1c(C(=O)O)[nH]c2ccccc12)c1cc(OC)ccc1OC | 84% (inactive) |
| C=CCSC1=C(C#N)C(c2ccccc2OCC)CC(=O)N1 (stereo not given) | 81% (inactive) |
| COc1ccc(Br)cc1S(=O)(=O)N1CC(C)OC(C)C1 (stereo not given) | 100% (inactive) |

| SMILES | Her2 level |
| --- | --- |
| O=C(NCc1ccco1)c1cccn2c(=O)c3sccc3nc12 | 74.5% (inactive) |
| Cc1cc(NC(=O)C23CCC(C)(c4nc5cc(Cl)c(Cl)cc5nc42)C3(C)C)no1 (stereo not given) | 96.5% (inactive) |
| CC(NC(=O)Nc1ccccc1)C(c1cccs1)N1CCOCC1 (stereo not given) | 107% (inactive) |
| CCS(=O)(=O)Nc1ccc(C(=O)CC2(O)C(=O)Nc3ccccc32)cc1 (stereo not given) | 91% (inactive) |
| CCN(CC)C(=O)Cn1c(=O)n(Cc2ccccc2Cl)c2c1c(=O)n(C)c(=O)n2C | 100% (inactive) |
| CC(C)COc1nc2ccccc2nc1C(C#N)C(=O)NC1CCCCC1 (stereo not given) | 105% (inactive) |
| CCOC(=O)c1sc(NC(=O)CNC(=O)Cn2cnc3sc(C)c(C)c3c2=O)nc1C | 88.5% (inactive) |
| CCc1cc(=O)oc2c(CN3CCN(C)CC3)c(O)c(Cl)cc12 | 93.5% (inactive) |
| CC(=O)N1C(=O)C2(Nc3ccccc3N2)c2ccccc21 | 95.5% (inactive) |
| COc1ccc(C)cc1S(=O)(=O)N(CC(=O)O)c1ccccc1 | 114% (inactive) |
| COc1ccc(N2C(N)=C(C#N)C(c3cccnc3)C3=C2CC(C)(C)CC3=O)cc1 (stereo not given) | 90% (inactive) |
| COc1ccc(NC(=O)CN2CCN(S(=O)(=O)c3ccc(Cl)cc3)CC2)cc1 | 76% (inactive) |
| O=C(O)c1cccc(S(=O)(=O)N2CCOCC2)c1 | 121% (inactive) |
| CCn1c(C)cc(=S)c2ccccc21 | 99.5% (inactive) |
| Cn1c(SCC(=O)O)nnc1C1CCCCC1 | 110% (inactive) |
| COc1ccc(OC)c(NC(=O)CCN2CCN(c3ccccc3F)CC2)c1 | 106% (inactive) |
| O=C(CSc1ncnc2c1oc1ccccc12)Nc1ccccc1C(F)(F)F | 126% (inactive) |
| Cc1ccc(S(=O)(=O)NCCC(=O)OCn2nnc3ccccc3c2=O)cc1 | 82.5% (inactive) |
| CCOc1ccc2nc(SCC#N)c(C#N)cc2c1 | 106% (inactive) |
| O=C(Nc1cccnc1)c1ccc2c(c1)OCO2 | 121% (inactive) |
